The list is not random: actives were taken first. Their share in the collection is about 0.45%.
GAA spleen mod: lysosomal alpha-glucosidase (human) modulation; Potency, µM (doses to about 79.9 µM), for the others: top-dose activity change, negative = inhibition, usual class: inhibitors; human spleen homogenate, 4-MU-alpha-glucoside fluorescence; 240,000 compounds, 0.006% hits;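 note: potency is the fitted concentration of half-maximal effect; 0% = enzyme with vehicle and -100% = no enzyme basal signal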
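Human spleen homogenate (1 ug) with 4-methylumbelliferyl-alpha-D-glucopyranoside (1 mM final) in 50 mM citrate/phosphate pH 5.0, 0.01% Tween-20; 40 min at 37 C. Stopped at pH 10; 4-MU fluorescence Ex 365/Em 440 nm; AC50 by Hill fit.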
Menin-MLL FL inh: menin-MLL binding inhibition, fluorescein peptide; Fluorescence polarization, fluorescein-MLL peptide displacement from menin; FP activity change, % at 61.4 µM; 290,000 tested, under 10 active; active = well fitted curve in the direction sought with a large enough effect in the polarisation, not every such curve was filed as active; inconclusive = small, poorly fitted or top-dose-only effect, or effect the other way, or a change in a side signal; inactive = no such curve, though single readings can be large or run the other way; the % refers to the polarisation; note: % of control where 0% means no effect
Menin-MLL TR inh: inhibitors of human menin-MLL interaction, mutant MLL peptide; O00255; Menin + Texas Red MLL mutant peptide, fluorescence polarization; Potency, µM (doses to about 61.6 µM), inactives show at the highest dose FP activity change, negative = inhibition, usual class: inhibitors; 270,000 compounds, 0.23% hits; AID 1768; active = well fitted inhibition curve with a large enough effect in the polarisation, with a control signal flat, not every such curve was filed as active; inconclusive = small, poorly fitted or top-dose-only effect, or effect the other way, or a change in a side signal; inactive = no such curve, though single readings can be large or run the other way; the % refers to the polarisation; note: potency is the fitted concentration of half-maximal effect; % of control where 0% means no effect
GAA inh: inhibitors of human lysosomal alpha-glucosidase. P10253. purified human GAA, 4-MU-alpha-glucoside fluorescence. Potency, µM (top dose mostly 76.9 µM), for the others: top-dose activity change, negative = inhibition, hits mostly inhibitors. 200,000 compounds, 0.005% hits;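 note: potency is the fitted concentration of half-maximal effect; plate controls were uninhibited enzyme wells for no effect and no-enzyme background for full effect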
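Fluorogenic assay: 4 nM human alpha-glucosidase with 400 uM 4-methylumbelliferyl-alpha-D-pyranoside in 50 mM citrate/phosphate, 0.005% Tween-20, pH 5.0, 20 min at room temperature. Compounds tested up to 77 uM; AC50 from Hill fits.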
CXXC DNA block: MLL CXXC-DNA interaction inhibition. MLL-CXXC / FITC-HOXA9 DNA fluorescence polarization. Potency, µM (top dose mostly 115 µM), inactives show at the highest dose activity change, negative = inhibition, usual class: inhibitors. 290,000 compounds, 0.037% hits. AID 2662; active = well fitted inhibition curve with a large enough effect in the polarisation, with a control signal flat, not every such curve was filed as active; inconclusive = small, poorly fitted or top-dose-only effect, or effect the other way, or a change in a side signal; inactive = no such curve, though single readings can be large or run the other way; the % refers to the polarisation; note: potency is the fitted concentration of half-maximal effect
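Fluorescence polarization: 7 uM MLL-CXXC (stock) preincubated 5 min with compounds, then 50 nM fluorescein-HOX-A9 DNA (stock) added; 30 min ambient. Buffer 50 mM Tris-HCl pH 7.5, 50 mM NaCl, 1 mM DTT, 0.05% BSA.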
GAA glycogen mod: alters human alpha-glucosidase cleavage of glycogen | recombinant GAA, glycogen substrate, Amplex Red glucose oxidase fluorescence | Potency, µM (titrated, usually from 76.4 µM), for the others: at the top dose activity change, negative = inhibition, usual class: inhibitors | 300,000 compounds, 0.38% hits;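 note: potency is the fitted concentration of half-maximal effect; 0% = full enzyme reaction and -100% = no-enzyme basal signal; the screen sought inhibitors and activators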
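Recombinant enzyme (4 nM final) with compounds titrated up to 77 uM and bovine liver glycogen (30 ug) in citrate pH 5.0, 0.01% Tween-20, 37 C 40 min. Released glucose detected by Amplex Red/glucose oxidase (Ex 573/Em 610); AC50 from Hill fits.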
Numbers without * were called inactive; ? = inconclusive; · = not tested or not shown; [ ] = remark or other dose. Unless noted, calls come from the whole dose curve; as a rule, active = well fitted curve in the direction sought with a large enough effect; inconclusive = small, poorly fitted or top-dose-only effect, or another doubt; inactive = no such curve, though single readings can be large; an effect the other way counts as inactive or inconclusive.

SMILES	GAA spleen mod	Menin-MLL FL inh	Menin-MLL TR inh	GAA inh	CXXC DNA block	GAA glycogen mod
CCC(C)(C)n1nnnc1C(c1ccc2ncccc2c1)N1CCN(c2ccc(O)cc2)CC1 (stereo not given)	3%	4	·	·	9%	1.4µM*
O=C(CCc1ccc(O)cc1)c1c(O)cc(O)cc1O	0%	?	?	·	?	31µM*
COc1ccc(C2=Nc3cccc4cccc(c34)N2)cc1	2%	5	?	10%	-15%	?
COc1ccc(Nc2nc(C)c(-c3ccccc3)s2)cc1	-2%	4	32%	-9%	6%	14µM*
COC(=O)C1=C(C(=O)OC)[C@@H]2N(C)c3ccc(OC)cc3[C@@]23C[C@@H](C(=O)OC)N(S(=O)(=O)c2ccc(C(F)(F)F)cc2)C3=N1	6%[17.4 µM]	-4[11.7 µM]	0%[11.7 µM]	·	·	·
C=C[C@@]1(C)CC(=O)[C@]2(O)[C@@]3(C)[C@H](O)CCC(C)(C)[C@@H]3[C@H](O)[C@H](OC(C)=O)[C@@]2(C)O1	-9%	1	5%	·	·	·
Oc1ccccc1N1CCN(c2ncccn2)CC1	-2%	0	-15%	0%	-4%	7.9µM*
CC/C(=C\C(=O)c1ccncc1)Nc1ccc(O)cc1	-8%	0	6%	-8%	10%	45µM*
CC(=O)Nc1ccc(-c2ccccc2)s1	-6%	-4	19%	2%	-6%	4%
O=C1CC(c2ccc(O)c(O)c2)Oc2c1ccc(O)c2O (stereo not given)	-2%	4	·	·	12%	11µM*
CCOC(=O)c1cccc(NC(=O)CCCn2c(C)c3cnn(-c4ccccc4)c(=O)c3c2C)c1	·	·	·	·	·	1%[76.3 µM]
NNc1nc2ccccc2nc1C(F)(F)F	-11%	-11	6%	8%	6%	5%
O=C(Cn1c(=O)oc2ccccc21)Nc1ccc(Cl)cc1Cl	·	-1	32µM*	·	44%	3%
Cn1cccc1C(=O)N/N=C/c1c(Cl)cccc1Cl	·	3	2%	·	11%	2%
O=C(c1cccs1)N1N=C(c2ccccc2)CC1c1ccccc1O (stereo not given)	7%	8	18µM*	·	13%	-3%
Cc1ccc(S(=O)(=O)NNc2ccccc2)cc1	-5%	5	8%	4%	6%	?
COc1ccc2c(c1)c(/C=N/Nc1nc3ccccc3[nH]1)c(C)n2C	-7%	10	·	?	20%	28µM*
Cc1ccccc1CNC(=O)Nc1cccs1	0%	?	27%	5%	-1%	?
Cc1ccc2occ(/C=N/NC(=O)c3ccc(O)cc3)c(=O)c2c1	·	-9	7%	·	179%	-10%[76.3 µM]
COc1ccc(OC)c(CCNc2nc3cc(OC)c(OC)cc3c3nc(-c4cccnc4)nn23)c1	·	·	·	·	·	-6%[76.3 µM]
COc1ccc(OC)c(CC(NC(C)=O)C(=O)NC2CCN(c3cc(C)nc4ncnn34)CC2)c1 (stereo not given)	-12%	-8	0%	-5%	10%	-12%
O=C(CCCn1c(=O)c2sccc2n(Cc2ccc(F)cc2Cl)c1=O)NCc1ccc2c(c1)OCO2	·	·	·	·	·	10%[76.3 µM]
CCCNC(=O)OC[C@@H]1O[C@H](CCO/N=C(\C)CCN2CCCc3nc(C)c(C)cc32)C=C[C@@H]1Oc1ccc(OC)cc1	4%[17.4 µM]	6[11.7 µM]	-14%[11.7 µM]	·	·	·
O=C(/C=C/Nc1ccccc1O)c1ccco1	-1%	16	·	·	6%	16µM*
O=C(NNC(=O)c1sccc1-n1cccc1)c1ccccc1	-5%	0	-14%	9%	2%	-19%
SMILES	GAA spleen mod	Menin-MLL FL inh	Menin-MLL TR inh	GAA inh	CXXC DNA block	GAA glycogen mod
O=C(CC1SC(=O)N(c2ccccc2)C1=O)Nc1cccc2ccccc12 (stereo not given)	-2%	4	·	·	41%	?
COc1ccc2nc(SCC(=O)Nc3ccc(S(=O)(=O)N4CCCC4)cc3)c(C#N)cc2c1	9%	13	16µM*	-21%	28%	2%
CC1=CC(=O)c2c(O)ccc(O)c2C1=O	-4%	?	?	·	32µM*	?
COc1ccc(NCc2ccc([N+](=O)[O-])s2)cc1	1%	9	2%	0%	14%	?
OC1(Cc2cc(-c3ccccc3)no2)CCN(CCCc2ccccc2)CC1	·	4	-19%	·	29%	5%[76.3 µM]
Cn1cc(/C=N/n2cnc3scc(-c4ccc(Cl)cc4)c3c2=O)c2ccccc21	-5%	0	11µM*	4%	6%	-13%
O=C(O)CN1C(=O)C2C3CC(C2C1=O)C1C(c2ccccc2)c2sc(=O)[nH]c2SC31 (stereo not given)	4%	0	0%	-18%	6%	-13%
CCOC(=O)Nc1ccc2c(c1)N(C(=O)CCN(CC)CC)c1ccccc1CC2	·	0	-10%	·	4%	21%[76.3 µM]
CCC(C)(C)n1nnnc1C(c1ccc2ncccc2c1)N1CCN(c2nc3ccccc3s2)CC1 (stereo not given)	-12%	0	17%	?	-4%	-1%
COC(=O)C/C=C1\c2ccccc2C(OC)C1C (stereo not given)	14%[17.4 µM]	-1[11.7 µM]	-6%[11.7 µM]	·	·	·
CC1CCC/C(=C\Nc2ccc(O)cc2)C1=O (stereo not given)	0%	3	?	-9%	13%	14µM*
Cc1ccc2nc(-c3ccc(O)cc3)c(Nc3ccc4c(c3)OCCO4)n2c1	4%	1	-3%[11.7 µM]	1%[15.4 µM]	21%	14µM*
CC(C)Nc1nc(NC(C)C)nc(N(C)N)n1	1%	6	-10%	-3%	35%	28µM*
O=C1/C(=C\c2ccc(O)c(O)c2)C(c2ccccc2)=NN1c1ccccc1	-2%	9	?	4%	-17%	4µM*
Cc1c(CNCCc2ccc(S(N)(=O)=O)cc2)c(C(=O)O)c(C)n1Cc1ccc(Cl)cc1	·	·	·	·	·	50µM*
Oc1ccc(-c2csc(Nc3ncccn3)n2)c(O)c1	6%	-2	?	-2%	-2%	-26%
C/C(=N\Nc1ccc(Cl)cc1)c1ccccn1	1%	2	?	1%	6%	7.1µM*
Cc1cc(C)c(S(=O)(=O)Nc2ccc(O)cc2)cc1C	0%	1	28%	-1%	19%	14µM*
COc1ccc(/C=N/Nc2ccccn2)cc1OC	-6%	-3	·	·	0%	?
O=C(O)c1cc(N=Nc2ccc(O)c(C(=O)O)c2)ccc1O	·	-7	40µM*	·	-9%	·
COc1ccc(N2CCN(c3n[nH]c(N)n3)CC2)cc1	8%	6	-1%	9%	-2%	?
Nc1cc(Br)c(N)c(Br)c1	-3%	-4	7%	4%	-1%	32µM*
CCCCCCCCCCCCCCCCn1cc[n+](Cc2ccccc2)c1C	-5%	-20	22µM*	·	·	·
CC1OC2(C)OC(=N)C1(C#N)C(C#N)(C#N)C2c1ccccc1 (stereo not given)	-6%	3	-2%	-4%	-7%	1%
O=C(COc1ccc2ccccc2c1)N1CCN(c2ccccc2O)CC1	-3%	4	9%	-9%	-4%	14µM*
COc1ccc(/C=C(\NC(=O)c2ccccc2)C(=O)NC2CCCCC2)cc1	·	·	·	·	·	13%[76.3 µM]
COc1cc(/C=C/c2cc(C(=O)O)c3ccccc3n2)cc(OC)c1O	-14%	2	?	-5%	-21%	14µM*
COc1ccc(C2SCC(=O)N2CCc2ccc(OC)c(OC)c2)cc1 (stereo not given)	7%	0	-15%	1%	-4%	5.6µM*
